From PubChem
HTT ATP protect: cytoprotection in Huntington HTT-Q103 PC12 cell model | PC12 HTT-Q103 induced, cytoprotection, ATP luminescence, 40 h | Potency, µM (top dose mostly 56.4 µM), for inactives: cytoprotection (ATP increase), usual class: activators | hit rate 0.14% among 230,000 | AID 1471; note: potency is the fitted concentration of half-maximal effect; % of control where 0% means no effect; nearly all actives have a fitted effect of over 45% in size
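PC12 cells with ecdysone-inducible HTT exon 1 Q103-GFP, induced with 100 nM tebufenozide and co-treated with library compounds in a dose series (1536-well, 1500 cells/well). Cytoprotection read as ATP content by ATPlite luminescence.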
HTT aggregate: mutant huntingtin aggregation inhibition; hit rate 1.1% among 220,000; Potency, µM (series often up to 46.1 µM), without a hit: at the highest dose activity change, negative = inhibition, usual class: inhibitors; PC12 HttQ103-GFP aggregates, Acumen cytometry, 40 h; note: potency is the fitted concentration of half-maximal effect; % is set by controls: 0 for no effect and ±100 for the full control effect; nearly all actives have a fitted effect of over 60% in size
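Using laser scanning cytometry, GFP-positive aggregates were counted after lysis of PC12 cells induced with 100 nM tebufenozide to express HTT exon 1 Q103–GFP. Compounds were tested in titration.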
CBFb-RUNX1 inh: CBF-beta/RUNX1 interaction disruption; 230,000 tested, under 10 active; Potency, µM (series often up to 59.8 µM), for the others: at the top dose activity, negative = inhibition, most hits filed as inhibitors; Q01196+Q13951; AlphaScreen CBFb-His/RUNX1-biotin binding, biochemical; note: % of control where 0% means no effect
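Interaction loss through any mechanism counts as activity. Pre-formed complex of His-CBF-beta and biotin-RUNX1 (30 nM apiece) is incubated with compound 15 min, then with 50 ng nickel and 50 ng streptavidin beads for 90 min before AlphaScreen detection.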
HPGD inh: blocks human HPGD enzyme activity; hit rate 4.3% among 150,000; purified HPGD, NADH fluorescence kinetic, PGE2 substrate; Potency, µM, for the others: at the top dose activity change, negative = inhibition, hits mostly inhibitors; active = well fitted inhibition curve with a large enough effect, not every such curve was filed as active; inconclusive = small, poorly fitted or top-dose-only effect, or another doubt; inactive = no such curve, though single readings can be large or run the other way; note: potency is the fitted concentration of half-maximal effect; % is set by controls: 0 for no effect and ±100 for the full control effect
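NADH formation kinetics: reaction with 30 uM PGE2 and 1 mM NAD+ (final), 20 nM enzyme, Tris-HCl pH 8 with Tween 20, after 15 min compound preincubation at room temperature. Fluorescence change, last versus first of five reads.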
PNC inhibitor: blocks assembly of the perinucleolar compartment; PC3M PTB-GFP, PNC prevalence imaging, 16 h; active compounds read low; activity change (PNC), negative = inhibition, % at 10 µM; hit rate 3.1% among 140,000; AID 2417;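 active = readout at or below -70, meaning at least 70% loss of cells showing the perinucleolar compartment, a nuclear body marking cancer cells; inconclusive = readout between -30 and a set limit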;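 note: plate controls were DMSO wells for no effect and camptothecin positive control wells for full effect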
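Read-out is percentage of cells bearing a perinucleolar compartment, from automated 20x imaging of fixed, Hoechst-stained PC3M PTB-GFP cells. Cells were seeded 4 h, then exposed 16 h to compound (23 nl of library stock) in duplicate plates.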
ALDH1A1 inh: inhibitors of human aldehyde dehydrogenase 1A1; Potency, µM (top dose mostly 75.3 µM), inactives show at the highest dose activity, negative = inhibition, actives largely listed as inhibitors; Purified ALDH1A1, NADH fluorescence, propionaldehyde substrate; hit rate 7.3% among 220,000; P00352; AID 1030; active = well fitted inhibition curve with a large enough effect, not every such curve was filed as active; inconclusive = small, poorly fitted or top-dose-only effect, or another doubt; inactive = no such curve, though single readings can be large or run the other way;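 note: potency is the fitted concentration of half-maximal effect; plate controls were no enzyme wells and a reference inhibitor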
Target sequence (P00352 whole entry, looked up): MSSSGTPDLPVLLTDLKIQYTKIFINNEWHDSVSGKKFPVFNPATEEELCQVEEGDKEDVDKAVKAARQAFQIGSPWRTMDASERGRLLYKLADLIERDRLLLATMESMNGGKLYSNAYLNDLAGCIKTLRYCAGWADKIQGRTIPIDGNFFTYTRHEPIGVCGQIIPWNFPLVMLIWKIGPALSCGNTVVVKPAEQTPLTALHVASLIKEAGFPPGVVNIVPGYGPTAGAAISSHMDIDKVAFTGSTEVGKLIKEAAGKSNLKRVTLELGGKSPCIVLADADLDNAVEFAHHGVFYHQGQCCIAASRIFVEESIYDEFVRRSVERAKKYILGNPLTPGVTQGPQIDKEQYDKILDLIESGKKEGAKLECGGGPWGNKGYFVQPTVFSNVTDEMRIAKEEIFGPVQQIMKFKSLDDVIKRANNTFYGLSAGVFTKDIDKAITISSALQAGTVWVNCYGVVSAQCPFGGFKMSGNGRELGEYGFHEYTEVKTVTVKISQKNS
The depositor's hits bear a star; ? = inconclusive; . = not tested or not shown; [ ] = another dose, or the depositor's remark. Shown are actives, neighbours in structure and some others; about 11% of the full set was active somewhere. Unless noted, calls come from the whole dose curve; as a rule, active = well fitted curve in the direction sought with a large enough effect; inconclusive = small, poorly fitted or top-dose-only effect, or another doubt; inactive = no such curve, though single readings can be large; an effect the other way counts as inactive or inconclusive.

SMILES	HTT ATP protect	HTT aggregate	CBFb-RUNX1 inh	HPGD inh	PNC inhibitor	ALDH1A1 inh
O=C(Nc1cccc(F)c1)c1ccc(-c2ccccc2Cl)o1	.	6.6%	0.0%[2.36 µM]	?	-0.9	-0.4%
COc1ccc([N+](=O)[O-])cc1N(CC(=O)NCC1CCCO1)S(C)(=O)=O (configuration not stated)	22.6%[10 µM]	1.9%	1.9%	-21.9%	20.3	-2.0%
c1ccc(N/N=C(\Cc2nc3ccccc3[nH]2)c2ccccc2)cc1	17.4%[10 µM]	27.8%	4.4%	?	8.2	28.2µM*
c1ccc(-n2c(SCc3ccncc3)nnc2-c2ccco2)cc1	-14.8%[10 µM]	0.2%	2.9%	-11.2%	-6.4	10µM*
CCC(CC)COC(=O)C(C#N)c1nc2ccccc2nc1N1CCOCC1 (configuration not stated)	-22.0%[0.074 µM]	-7.2%	3.2%	-27.9%	?	10µM*
Cc1ccc(-c2c(C(=O)NC(C)C)oc(=O)c3ccccc23)cc1	-29.8%	2.5%	-2.2%	.	.	1.41µM*
O=C(/C=C\c1ccccc1OC(=O)c1ccccc1F)c1cc2ccccc2o1	3.6%[10 µM]	-5.2%	1.7%	28.2µM*	?	29.9%
COCCCN(C(=S)NC(=O)C(C)(C)C)c1c(N)n(Cc2ccccc2)c(=O)[nH]c1=O	21.1%[10 µM]	9.1%[9.22 µM]	4.8%	.	.	28.2µM*
Nc1ccc(Cl)cc1Cl	0.0%	.	4.3%[21.7 µM]	-2.7%	.	-6.0%
CCNc1sc(C(=O)c2cccs2)c(N)c1C#N	0.5%	-7.2%	2.0%	-19.8%	20.4	8.91µM*
Cc1ccc(NC2=C(N3CCCCC3)C(=O)c3ccccc3C2=O)cc1	-20.1%	-31.9%	0.7%	.	13.5	6.9%
COc1ccccc1CNS(=O)(=O)c1c(C)noc1C	-9.1%	10.2%	1.3%	-6.4%	25.7	8.6%
COc1ccccc1-c1nc2s/c(=C\c3cccs3)c(=O)n2n1	-18.7%	-1.2%	-11.8%	-7.9%	-16.9	-12.7%
CN1CCN(C(=O)c2ccc3c(c2)S(=O)(=O)c2ccccc2C3=O)CC1	-19.1%	24.5%	3.1%	.	.	-7.9%
O=C1CC(c2ccc(F)cc2)Cc2nc(N3CCc4ccccc43)ncc21 (configuration not stated)	-6.7%	7.2%	20.7%	?	16.3	?
COc1ccc(-n2c(C)cc(C(=O)COC(=O)Cn3cnc4ccccc43)c2C)cc1	-1.4%[10 µM]	?	-29.0%	-28.9%	-27.5	12.6µM*
COc1cc(NC(=O)C2CCCN(S(=O)(=O)c3cccc4nsnc34)C2)cc(OC)c1 (configuration not stated)	-21.7%	7.0%	-11.9%	-16.7%	10.8	-2.6%
COc1cc(C)c(CC/C(C)=C/C=C/C(C)=O)c(C)c1C	-15.6%	.	10.3%	-17.6%	.	?
COc1ccc(NC(C)=O)cc1NC(=O)CN1CCN(S(=O)(=O)c2ccc(C(C)C)cc2)CC1	7.3%	-5.2%	-4.4%	-11.4%	48.4	2.7%
CCN=C(Nc1ccc2c(c1)OCO2)SC1CC(=O)N(c2ccccc2F)C1=O (configuration not stated)	3.5%	-32.1%	-4.2%	-5.2%	-16.6	17.8µM*
O=C(O)C1C2C=CC(O2)C1C(=O)Nc1ccc(S(=O)(=O)Nc2ccccc2)cc1 (configuration not stated)	-5.8%[10 µM]	15.2%	7.5%	?	-19.0	1.12µM*
NS(=O)(=O)c1ccc(CNS(=O)(=O)c2ccc(Cl)nc2)cc1	.	-0.9%	13.2%	.	.	22.4µM*
CC(O)CNCCNCc1c(OCc2ccccc2)ccc2ccccc12 (configuration not stated)	-0.2%	18.7%	-20.3%	-9.2%	-8.9	28.2µM*
COc1ccc(NCc2c(O)ccc3ccccc23)cc1	-4.7%[10 µM]	.	.	-8.2%	.	1.58µM*
O=C(N/N=C/c1ccsc1)c1cc(-c2ccncc2)nc2ccccc12	.	-23.4%	3.7%	-8.1%	-113.8*	-8.9%
